A number with no mark means an inactive call. Calls follow the shape of the dose curve; as a rule, active = well fitted cell-killing curve with a large enough effect; inconclusive = small, poorly fitted or top-dose-only effect, or effect the other way; inactive = flat fitted curve, though single readings scatter.
test: MultiTox-Fluor Cytotoxicity Assay - LYMP1-003 - Dead Cells (AID 961); settings: LYMP1-003 lymphoblastoid cells, dead-cell protease fluorescence; series mostly up to 92.2 µM; cytotoxicity (dead cells): at the top concentration;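 also: cells exposed to compound for 16 h at 37 °C; 0% = DMSO and 100% = tetraoctylammonium bromide; nearly all actives have a fitted effect of over 70% in size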
Text: NIH Chemical Genomics Center [NCGC]
NIH Molecular Libraries Screening Centers Network [MLSCN]
National Institutes of Environmental Health Sciences [NIEHS]
National Toxicology Program [NTP]
We have developed a 1536-well cell-based assay for quantitative high throughput screening (qHTS) against a number of cell lines to determine in vitro cytotoxicity of small molecules. This particular assay uses a human lymphoblastoid cell line (LYMP1-003) purchased from Coriell Institute.
NCGC Assay Protocol Summary:
The MultiTox-Fluor Cytotoxicity Assay (Promega) is a homogeneous method to simultaneously measure the relative number of live and dead cells in culture by detecting changes in cell membrane integrity. There are two fluorogenic peptide substrates in the assay reagent. Viable cells are determined when the cell-permeant substrate (GF-AFC) enters the cell and is cleaved by protease from live cells resulting in liberated fluorophore. This live-cell protease activity restricted to viable cells is proportional to cell number. The dead cells are determined by using fluorogenic cell-impermeant peptide substrate (bis-AAF-R110) which cleaved by dead cell proteases leaking from damaged cell membrane.
Using the MultiTox-Fluor Cytotoxicity Assay, the relative number of dead cells was measured in the lymphoblastoid cell line with complete culture medium following compound treatment for 16 hours. The assay was performed in opaque black Kalypsys 1536-well plates. In the screen, tetraoctylammonium bromide was used as positive control. Library compounds were measured for their ability to cause acute toxicity in the cell line, as reflected by an increase in dead cell protease activity, in a concentration-dependent manner. Data were normalized to the controls for basal activity (DMSO only) and 100% stimulation (15 uM tetraoctylammonium bromide). AC50 values were determined from concentration-response data modeled with the standard Hill equation.
qHTS protocol for MultiTox-Fluor Cytotoxicity assay
[Step] [Parameter] [Value] [Description]
1. Reagent; 5 uL; 2500 lymphoblastoid cells/well
2. Time; 5 hr; 37 C incubation
4. Controls; 23 nL; Tetraoctylammonium bromide 6.4pM to 92 uM
5. Time; 16 hr; 37 C incubation
6. Reagent; 5 uL; MuliTox-Fluor Assay reagent
7. Time; 60 min; Room Temperature
8. Detection; dead-cell fluorescence (Ex/Em=485/520); EnVision plate reader
Keywords: cytotoxicity, lymphoblastoid cell line, fluorescence, NTPHTS, NTPHTS_NCGC, NIEHS, EPA, DSSTox, MLSMR, MLSCN, NIH Roadmap, qHTS, NCGC

Row | SMILES | cytotoxicity (dead cells) [%]
1 | C=CCOC(=O)COCCC(C)C | -9.5
2 | O=C(O)c1c(Cl)cccc1Cl | -20.8
3 | O=[N+]([O-])c1ccc2nc[nH]c2c1 | 0.07
4 | Nc1nc(CC(=O)O)cs1 | -6.07
5 | CC1(N)CCC(C(C)(C)N)CC1 (stereo not given) | -0.328
6 | CCC(C)(C)OC | -12.6
7 | CC=O | -5.35
8 | CCCCCNCCCCC | -2.43
9 | Oc1c(Cl)ccc(Cl)c1Cl | -4.95
10 | CC/C=C/C#N | -3.26
11 | Cc1ccc2c(c1[N+](=O)[O-])C(=O)c1ccccc1C2=O | 2.45
12 | Clc1ccc(Cl)c(Cl)c1Cl | 2.08
13 | CCCCC(=O)N(C)C | 8.1
14 | Cc1cccc(C(=O)O)c1[N+](=O)[O-] | -7.2
15 | O=Cc1c(Cl)cccc1Cl | -4.33
16 | CNC(=O)N(c1ccccc1)c1ccccc1 | -11.3
17 | Cc1c(N)cccc1N | 2.35
18 | Nc1ccc([N+](=O)[O-])c(N)c1 | 6.35
19 | CC(=O)OCCC(C)C | -12.7
20 | C=C(C)C(=O)OCC(C)C | -0.739

Row | SMILES | cytotoxicity (dead cells) [%]
21 | C=C(C)C(=O)OCC(C)O (stereo not given) | -5.1
22 | Cc1ccc2ncccc2c1 | -8.43
23 | C/C=C(/C)C#N | -10.2
24 | CC(C)C=O | -3.83
25 | CNC(=O)c1ccccc1 | -16.2
26 | CCCCC(CC)COC(=O)CCCCC(=O)OCC(CC)CCCC (stereo not given) | -11.5
27 | Cc1cccc(C)c1 | -5.17
28 | NC(=O)c1cccc([N+](=O)[O-])c1 | -2.35
29 | Cc1ccc(C)o1 | -0.632
30 | CCOCC(=O)O | 5.85
31 | c1ccc(Oc2ccccc2)cc1 | -13.2
32 | O=C(O)CNC(=O)c1ccc([N+](=O)[O-])cc1 | -5.43
33 | CCC1CO1 (stereo not given) | -8.6
34 | Cc1ccco1 | -4.19
35 | CC(C)(c1cc(Br)c(OCC(Br)CBr)c(Br)c1)c1cc(Br)c(OCC(Br)CBr)c(Br)c1 (stereo not given) | -6.23
36 | Cc1cccc2sc(N)nc12 | -0.376
37 | Cc1cccc([N+](=O)[O-])c1C(=O)O | -14
38 | C/C(C=O)=C/c1ccccc1 | -2.94
39 | CCCCCCC(=O)O | -2.78
40 | Clc1cc(Cl)cc(Cl)c1 | -5.68
